Many of the other results were omitted from the sample, so hits are more common in it than they were.
ALOX12 inh – inhibitors of human 12S-lipoxygenase ALOX12 | P18054 | purified 12hLO, xylenol orange hydroperoxide absorbance | Potency, µM (top dose mostly 108 µM), for the others: at the top dose activity change, negative = inhibition, actives largely listed as inhibitors | 580,000 compounds, 1.1% hits; also: % is scaled to controls: 0 for no effect and ±100 for the full control effect
Target sequence (P18054 whole entry, looked up): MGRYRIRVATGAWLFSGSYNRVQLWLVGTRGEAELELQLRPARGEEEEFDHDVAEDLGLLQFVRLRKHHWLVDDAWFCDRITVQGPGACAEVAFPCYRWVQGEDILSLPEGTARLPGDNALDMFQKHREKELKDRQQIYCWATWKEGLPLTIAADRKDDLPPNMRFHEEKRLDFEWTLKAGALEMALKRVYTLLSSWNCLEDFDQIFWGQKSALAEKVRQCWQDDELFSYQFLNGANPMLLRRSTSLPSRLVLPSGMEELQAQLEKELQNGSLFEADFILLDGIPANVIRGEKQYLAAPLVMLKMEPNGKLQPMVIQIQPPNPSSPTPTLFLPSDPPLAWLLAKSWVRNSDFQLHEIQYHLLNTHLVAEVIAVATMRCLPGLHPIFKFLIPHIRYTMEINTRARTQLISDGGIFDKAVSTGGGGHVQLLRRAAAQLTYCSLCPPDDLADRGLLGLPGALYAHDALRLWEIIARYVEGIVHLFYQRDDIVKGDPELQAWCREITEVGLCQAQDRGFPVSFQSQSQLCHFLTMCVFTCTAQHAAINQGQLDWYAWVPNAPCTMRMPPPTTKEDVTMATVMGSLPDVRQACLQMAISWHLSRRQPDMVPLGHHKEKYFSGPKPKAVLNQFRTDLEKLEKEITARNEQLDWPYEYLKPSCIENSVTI
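Hydroperoxide product was detected by ferrous iron/xylenol orange as the 573 to 405 nm absorbance ratio. Arachidonic acid at 40 uM (final) was turned over for 30 min at room temperature by 150 nM human 12hLO, pH 7.0 Hepes buffer, after 15 min compound preincubation.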
G9a block – inhibitors of human histone lysine methyltransferase G9a. Q96KQ7. G9a H3K9 monomethylation, AlphaScreen, 2 h. Potency, µM (top dose mostly 102 µM), for the others: top-dose activity, negative = inhibition, hits mostly inhibitors. 350,000 compounds, 8.8% hits. AID 504332; also: % is scaled to controls: 0 for no effect and ±100 for the full control effect; nearly all actives have a fitted effect of over 75% in size
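Step 1: enzyme (final 20 nM) with compound, 15 min RT. Step 2: substrate peptide 500 nM and SAM 20 uM, 2 h RT. Step 3: anti-H3K9me1 antibody and AlphaScreen beads, 10 min, then plate read.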
GRP78 ERSR act – induces the endoplasmic reticulum stress response in human glioma cells; Potency, µM, for inactives: at the highest dose activation, hits mostly activators; U87-MG GRP78 promoter luciferase reporter, 16 h; 420,000 compounds, 0.02% hits; also: series mostly up to about 76 µM; % of control where 0% means no effect; nearly all actives have a fitted effect of over 35% in size
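Stably transfected U87-MG human glioma cells carrying a GRP78-based luminescent sensor were seeded at 1000 cells/well, pin-dosed with compounds and incubated 16 h. Luciferase reagent was then added, and end-point luminescence was read after 10 min at room temperature.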
VDR inhibitor – vitamin D3 receptor (human) inhibition; P11473; VDR-SRC2-3 peptide fluorescence polarization, 2 h; Potency, µM, for the others: max response, negative = inhibition, usual class: inhibitors; 400,000 compounds, 0.93% hits; AID 504847; also: % is scaled to controls: 0 for no effect and ±100 for the full control effect
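Reagent solutions, kept cold and dark, are dispensed first; compounds are then pinned in at 23 nl, plates briefly spun, and incubated 2 h at ambient temperature. Inhibition of VDR–SRC2-3 peptide binding is read by fluorescence polarization.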
Sfp PPTase inh – blocks B. subtilis Sfp PPTase activity; Q9F4F7; Biochemical Sfp PPTase activity, qHTS; Potency, µM, without a hit: largest response in the series, negative = inhibition, hits mostly inhibitors; 310,000 compounds, 3.5% hits;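 also: the enzyme is Sfp with the accession as filed and its product quenches rhodamine fluorescence; 0% = enzyme reaction without inhibitor and -100% = no enzyme wells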
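Sfp 15 nM + cpd, 15 min RT; start w/ rhodamine-CoA 5 uM, BHQ-2-YbbR 12.5 uM (final); 50 mM Hepes pH 7.6, 10 mM MgCl2, 0.01% NP-40, 0.01% BSA; read 525/598 nm at 0 and 30 min.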
Numbers without * were called inactive; [ ] = dose if it differs, or a comment. Calls follow the shape of the dose curve; as a rule, active = well fitted curve in the direction sought with a large enough effect; inconclusive = small, poorly fitted or top-dose-only effect, or another doubt; inactive = no such curve, though single readings can be large; an effect the other way counts as inactive or inconclusive. Potency is read from the fitted curve at half-maximal effect.

How did CN(C)c1ccc(CNC(=O)CCc2ccc(S(=O)(=O)N3CCCCCC3)cc2)cc1 do in these assays?
ALOX12 inh: -17%; G9a block: 28µM*; GRP78 ERSR act: -2%; VDR inhibitor: -14%

How did O=C1C=C(Nc2ccc(O)cc2)C(=O)c2ccccc21 do in these assays?
ALOX12 inh: 17%; GRP78 ERSR act: -2%; VDR inhibitor: 0%; Sfp PPTase inh: -7%

Results for CCOc1cc(/C=N/NC(=O)c2cc(C)n(-c3ccc(F)cc3)c2C)ccc1O ?
ALOX12 inh: 0%; GRP78 ERSR act: -2%; VDR inhibitor: -9%; Sfp PPTase inh: -6%

Results for CCC(C)NC(=O)C(NC(=O)c1ccc(C)cc1)C1CCN(C(=O)c2ccccc2C)CC1 (stereo not drawn) ?
ALOX12 inh: 14%

Results for Cc1ccc(S(=O)(=O)NCC(c2ccco2)N2CCc3ccccc32)cc1 (stereo not drawn) ?
ALOX12 inh: -13%; G9a block: 40µM*; GRP78 ERSR act: -5%; VDR inhibitor: 6%

How did CCCCn1c(=O)[nH]c(=O)c2c1nc(CSc1nnc(C(F)(F)F)n1C)n2C do in these assays?
ALOX12 inh: 0%

How did Cc1ccc(NCc2nc3ccccc3n2CCOc2ccccc2C)cc1 do in these assays?
ALOX12 inh: 15%; G9a block: 16µM*; GRP78 ERSR act: -1%; VDR inhibitor: 1%

How did COc1cccc(-c2nc3ccccc3c(=O)n2NC(=O)c2ccc(Cl)c(Cl)c2)c1 do in these assays?
ALOX12 inh: -23%

What do the screens show for `Cc1cc(C)c(C(=O)/C=C/c2cccs2)c(=O)[nH]1`?
ALOX12 inh: -3%; G9a block: -3%; GRP78 ERSR act: -2%; VDR inhibitor: -11%; Sfp PPTase inh: 21%

What do the screens show for `CCOC(=O)COn1c(-c2cccc(Cl)c2)nc2ccc([N+](=O)[O-])cc21`?
ALOX12 inh: inconclusive; G9a block: 50µM*; GRP78 ERSR act: 6%; VDR inhibitor: -10%; Sfp PPTase inh: -1%

How did CNC(=O)CCc1nc(-c2ccccc2)c(-c2ccccc2)o1 do in these assays?
ALOX12 inh: -1%

Results for CCOC(=O)/C(=N\Nc1cccc(Cl)c1)Sc1nnc(-c2ccc(OC)cc2)n1C ?
ALOX12 inh: inconclusive; G9a block: 8.9µM*; GRP78 ERSR act: -4%; VDR inhibitor: 10%; Sfp PPTase inh: -4%

Results for Cn1cc(CN[C@H]2[C@H](O)[C@H](O)C[C@@H]2c2ccccc2)c2ccccc21 ?
ALOX12 inh: 16%[176 µM]

Results for Cc1ccc(C)c(-n2c(-c3ccco3)n[nH]c2=S)c1 ?
ALOX12 inh: -53%; GRP78 ERSR act: -2%; VDR inhibitor: -18%

Results for CCN1c2ccccc2N(C)C1(C)c1ccccc1 (stereo not drawn) ?
G9a block: 2.5µM*; GRP78 ERSR act: -6%; VDR inhibitor: inconclusive; Sfp PPTase inh: 32µM*

Results for Cc1ccc(Cn2c(C(C)Nc3nc(-c4ccc(C)cc4)cs3)nc3cc(Cl)c(Cl)cc32)cc1 (stereo not drawn) ?
ALOX12 inh: -27%; G9a block: 28µM*; GRP78 ERSR act: -1%; VDR inhibitor: 2%; Sfp PPTase inh: -14%

Results for Cc1c(Cl)cnc(NC(=O)COC(=O)/C=C/c2ccco2)c1Cl ?
ALOX12 inh: inconclusive; G9a block: 45µM*; GRP78 ERSR act: -6%; VDR inhibitor: -22%

How did Cn1nnc(NC(=O)c2ccccc2F)n1 do in these assays?
ALOX12 inh: inconclusive; G9a block: -9%; GRP78 ERSR act: -3%; VDR inhibitor: -11%; Sfp PPTase inh: 3%

How did CSCC[C@H](NC(=O)[C@@H]1Cc2ccccc2CN1)C(=O)NC(C)c1ccccc1 (stereo partly drawn) do in these assays?
ALOX12 inh: 14%; G9a block: 22µM*; GRP78 ERSR act: -2%; VDR inhibitor: -6%; Sfp PPTase inh: 5%

Results for Cc1ccc(/C=C2\Oc3c(ccc(O)c3CN3CCN(CCO)CC3)C2=O)cc1 ?
ALOX12 inh: -16%; G9a block: 4%; GRP78 ERSR act: -2%; VDR inhibitor: 2%; Sfp PPTase inh: -20%

How did COc1ccc(CCC(=O)N2CCC3(CC2)NCCc2c3[nH]c3ccc(OC)cc23)cc1 do in these assays?
ALOX12 inh: 11%

What do the screens show for `CCn1c(-c2csc3ccccc23)n[nH]c1=S`?
ALOX12 inh: 14%; G9a block: 2.2µM*; GRP78 ERSR act: -1%; VDR inhibitor: -19%; Sfp PPTase inh: -5%

Results for Cc1cccc(NC(=S)/N=C(\N)Nc2nc(C)c3cc(C)ccc3n2)c1 ?
ALOX12 inh: 40µM*; G9a block: 7%; GRP78 ERSR act: -4%; VDR inhibitor: inconclusive; Sfp PPTase inh: 11%

What do the screens show for `O=c1c2cc(F)ccc2[nH]c(=S)n1CCCN1CCOCC1`?
ALOX12 inh: -1%; G9a block: 50µM*; GRP78 ERSR act: -3%; VDR inhibitor: -4%; Sfp PPTase inh: 4%

How did CC(C)NC(=O)c1ccccc1Cl do in these assays?
ALOX12 inh: -4%

How did COc1cccc2cc(CNCc3c(C)noc3C)oc12 do in these assays?
ALOX12 inh: 29%

What do the screens show for `Cc1cc(C(=O)COC(=O)c2ccc(Cl)c(S(N)(=O)=O)c2)c(C)n1C1CC1`?
ALOX12 inh: -39%; G9a block: 50µM*; GRP78 ERSR act: -1%; VDR inhibitor: 6%

How did O=C(Cc1ccc(Cl)c(Cl)c1)Nc1ccccc1N1CCOCC1 do in these assays?
ALOX12 inh: -17%; G9a block: 79µM*; GRP78 ERSR act: -2%; VDR inhibitor: 1%; Sfp PPTase inh: -3%

Results for N#Cc1ccc(Cn2cnc3ccccc3c2=O)c(F)c1 ?
ALOX12 inh: -15%

Results for CCOc1ccccc1NC(=O)CCS(=O)(=O)c1ccc(Br)cc1 ?
ALOX12 inh: 0%; G9a block: 13µM*; GRP78 ERSR act: -3%; VDR inhibitor: -12%; Sfp PPTase inh: 8%

What do the screens show for `COc1ccc(CCNC(=O)[C@H](CCS(C)(=O)=O)N2Cc3ccccc3C2=O)cc1OC`?
ALOX12 inh: 6%

Results for COc1ccc(C(C#N)=C2C=CC(=NO)C(C)=C2Cl)cc1 ?
ALOX12 inh: 20µM*; GRP78 ERSR act: -4%; VDR inhibitor: inconclusive

How did CCOc1cc2[nH]c(=S)n(C(C)C)c(=O)c2cc1OCC do in these assays?
ALOX12 inh: -23%; G9a block: 3%; GRP78 ERSR act: -9%; VDR inhibitor: -3%; Sfp PPTase inh: 1%

Screens: PubChem BioAssay, National Center for Advancing Translational Sciences (NCATS)
